Holding throughout (experiment): qHTS profiling for inhibitors of Plasmodium falciparum proliferation (AID 504749); note: nearly all actives have a fitted effect of over 60% in size
Holding throughout (conditions): P. falciparum in erythrocytes, SYBR Green DNA, 72 h; series mostly up to 12.8 µM

The subject of one assay is AA1029. In short, it runs like this:
(§1)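 Quantitative HTS: compounds pinned into medium, infected erythrocytes added (0.3% parasitemia, 2.5% hematocrit), 72 h culture at 37 C under 5% CO2. Saponin/Triton lysis with SYBR Green I, overnight RT, then fluorescence read.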

The test system of a further assay is AS120. In short, it runs like this: as §1
For the next assay, the system named is CP185. In short, it runs like this: as §1
The subject of another assay is CP194. In a few lines:
as §1

In the next assay the test system is CP201. In short, it runs like this:
as §1

The subject of the next assay is CP203. In a few lines: as §1
The test system of a further assay is CP211. In short, it runs like this: as §1
In a further assay the test system is CP215. In short, it runs like this:
as §1

Another assay concerns CP252. In short, it runs like this:
as §1

Another assay concerns CP266. In a few lines: as §1
The next assay concerns CP269. In a few lines: as §1
A further assay relates to CP297. In a few lines:
as §1

Another assay relates to CP315. In short, it runs like this: as §1
For another assay, the system named is CP329. In a few lines: as §1
Another assay deals with DIV17. In short, it runs like this:
as §1

The test system of another assay is DIV30. In a few lines: as §1
For another assay, the system named is ECU. In a few lines: as §1
The test system of another assay is TAB113. In a few lines: as §1
The subject of another assay is TAB165. In a few lines: as §1
A further assay deals with CP286. In short, it runs like this: as §1

Each structure is given as a SMILES string. Results filed as inconclusive are left out. Active and inactive are the calls of the source. Calls come from the whole dose curve; as a rule, active = well fitted inhibition curve with a large enough effect; inconclusive = small, poorly fitted or top-dose-only effect; inactive = flat fitted curve, though single readings scatter.
Potency is the fitted concentration of half-maximal effect.

On to `CC[N+](CC)(CC)CC[C@](O)(c1ccccc1)C1CCCCC1`, for which the Potency entry in the assay with AA1029, with AS120, with CP185, with CP194, with CP201 and with CP203 was “inactive” each time. The Potency entry with CP211, in the assay with CP215, in the assay with CP252, in the assay with CP266, with CP269 and in the assay on CP297 was “inactive” throughout. Also, the Potency entry in the assay on CP315, with CP329, with DIV17, with DIV30, in the assay with ECU and in the assay on TAB113 was “inactive” in each case. The Potency entry in the assay on TAB165 is “inactive”.

Consider `O=C1O[C@H](CN2CCOCC2)CN1/N=C\c1ccc([N+](=O)[O-])o1`, for which the Potency entry with CP194, in the assay with CP201, with CP203, in the assay with CP211, with CP215 and with CP252 was “inactive” in each case. Further, the Potency entry in the assay on CP266, with CP269, with CP297, with CP315, with CP329 and in the assay with DIV17 was “inactive” in each case. Also, the Potency entry with DIV30 was “inactive”.

Take `C=CCOc1ccccc1OC[C@H](O)CNC(C)C`: the Potency entry in the assay with AA1029, in the assay with AS120, in the assay on CP185, with CP194, in the assay on CP201 and with CP203 was “inactive” throughout. Further, the Potency result in the assay on CP211, in the assay with CP252, with CP269, in the assay on CP286, in the assay with CP329 and in the assay with DIV17 was “inactive” each time. Besides, the Potency entry in the assay on DIV30, with ECU and with TAB113 was “inactive” throughout.

As for `CC1(C)O[C@@H]2C[C@H]3[C@H]4C[C@H](F)C5=CC(=O)CC[C@]5(C)[C@@H]4[C@H](O)C[C@]3(C)[C@]2(C(=O)CO)O1`, the Potency entry with AA1029, with AS120, with CP185, in the assay on CP194, in the assay with CP201 and in the assay with CP203 was “inactive” throughout. Besides, the Potency result in the assay with CP211, in the assay with CP252, in the assay with CP266, in the assay on CP269, with CP286 and in the assay on CP297 was “inactive” in each case. In addition, the Potency entry in the assay with CP315, in the assay on CP329, with DIV17, in the assay with DIV30, in the assay on ECU and in the assay on TAB113 was “inactive” in each case. Moreover, the Potency entry in the assay with TAB165 is “inactive”.

In the case of `CNC[C@H](O)c1ccc(OC(=O)C(C)(C)C)c(OC(=O)C(C)(C)C)c1`, the Potency result in the assay with AA1029, in the assay on AS120, in the assay on CP185, with CP194, with CP201 and in the assay on CP203 was “inactive” each time. Moreover, the Potency entry with CP211, in the assay on CP252, in the assay with CP266, in the assay on CP286, with CP297 and with CP329 was “inactive” throughout. For the same molecule, the Potency result in the assay on DIV30, in the assay with ECU, in the assay on TAB113 and in the assay with TAB165 was “inactive” each time.

As to `CC(=O)O[C@]1(C(C)=O)CC[C@@H]2[C@@H]3C=C(C)C4=CC(=O)CC[C@@]4(C)[C@H]3CC[C@]21C`, the Potency entry in the assay with AA1029, in the assay with AS120, in the assay on CP185, in the assay on CP194, in the assay on CP201 and in the assay with CP203 was “inactive” in each case. The Potency entry with CP211, with CP215, with CP252, with CP266, in the assay on CP269 and in the assay on CP286 was “inactive” in each case. Moreover, the Potency entry with CP297, in the assay with CP315, with CP329, in the assay with DIV17, in the assay with DIV30 and in the assay with ECU was “inactive” in each case. For the same molecule, the Potency entry in the assay with TAB113 and in the assay with TAB165 was “inactive” each time.

As to `CO[C@H]1[C@H](O[C@H]2O[C@@H](C)[C@@H](O[C@@H]3C[C@](C)(O)[C@H](OC(=O)CC(C)C)[C@H](C)O3)[C@@H](N(C)C)[C@@H]2O)[C@@H](CC=O)C[C@@H](C)[C@@H](O)/C=C\C=C/C[C@@H](C)OC(=O)C[C@H]1OC(C)=O`, the Potency result in the assay with TAB113 was “inactive”.

Consider `CO[C@]1(NC(=O)C2SC(=C(C(N)=O)C(=O)O)S2)C(=O)N2C(C(=O)O)=C(CSc3nnnn3C)CS[C@H]21` (some centres undefined), for which the Potency result in the assay with AA1029, in the assay with AS120, in the assay on CP185, in the assay with CP194, with CP201 and in the assay with CP203 was “inactive” throughout. Besides, the Potency entry in the assay on CP211, with CP215, with CP252, in the assay with CP266, in the assay with CP269 and in the assay with CP286 was “inactive” throughout. Besides, the Potency result in the assay on CP297, in the assay on CP315, in the assay on CP329, in the assay with DIV17, in the assay on DIV30 and in the assay on ECU was “inactive” each time. Moreover, the Potency result with TAB113 and with TAB165 was “inactive” throughout.

As for `C=CCN1C(=CCO)[C@H]2C[C@H]3[C@@H]1CC[C@@]31c3ccccc3N3C=C4[C@@H]5N(/C=C/2[C@H]31)c1ccccc1[C@]51CC[C@H]2[C@H]1C[C@@H]4/C(=C/CO)N2CC=C`, the Potency entry in the assay on AA1029, with AS120, in the assay on CP185, with CP194, in the assay on CP201 and with CP203 was “inactive” each time. In addition, the Potency result in the assay on CP211, with CP215, in the assay with CP252, in the assay on CP266, in the assay on CP269 and with CP286 was “inactive” in each case. The Potency entry in the assay with CP297, with CP315, with CP329, with DIV17, with DIV30 and in the assay on ECU was “inactive” each time. For the same molecule, the Potency entry in the assay with TAB113 and in the assay on TAB165 was “inactive” throughout.

Consider `COc1ccc(C[C@@](C)(N)C(=O)O)cc1OC`, for which the Potency result with AA1029, with AS120, with CP185, in the assay on CP194, in the assay on CP201 and in the assay with CP203 was “inactive” throughout. For the same molecule, the Potency entry in the assay with CP211, in the assay with CP215, in the assay on CP252, with CP266, with CP269 and in the assay with CP286 was “inactive” each time. The Potency result in the assay with CP297, in the assay with CP315, with CP329, with DIV17, with DIV30 and with ECU was “inactive” in each case. Moreover, the Potency entry with TAB113 and with TAB165 was “inactive” in each case.

Consider `COc1cc(N)c(Cl)cc1C(=O)N[C@H]1CCN(CCCOc2ccc(F)cc2)C[C@H]1OC`, for which the Potency result in the assay on CP203, in the assay with CP215, in the assay on CP266, in the assay on CP297 and in the assay with CP315 was “inactive” in each case. The Potency in the assay with CP286 and in the assay with TAB165 was 3.55 µM (active) in each case.

With `CCOC(=O)[C@H](CCc1ccccc1)N[C@@H](C)C(=O)N1[C@H](C(=O)O)C[C@H]2CCC[C@@H]21`, the Potency result in the assay on AA1029, in the assay on AS120, in the assay with CP185, with CP194, with CP201 and in the assay with CP203 was “inactive” throughout. Further, the Potency entry in the assay with CP211, in the assay on CP215, in the assay with CP252, in the assay with CP266, with CP269 and in the assay on CP286 was “inactive” in each case. In addition, the Potency entry in the assay on CP315, in the assay with DIV17, in the assay with ECU, in the assay with TAB113 and in the assay with TAB165 was “inactive” each time.

For `C[N+]12CCC(CC1)[C@@H](OC(=O)C(O)(c1ccccc1)c1ccccc1)C2`, the Potency entry in the assay with AA1029, with AS120, with CP185, in the assay on CP252, with CP266 and in the assay with CP269 was “inactive” throughout. The Potency entry in the assay with CP286, with CP297, in the assay with CP329, in the assay on ECU, in the assay with TAB113 and in the assay with TAB165 was “inactive” throughout.
